MARV entry inh – qHTS for inhibitors of binding or entry into cells for Marburg Virus | Marburg virus pseudotyped entry inhibition, cell reporter | Potency, µM (top dose mostly 37.8 µM), actives largely listed as inhibitors | actives 1.8% (n = 300,000) | AID 540276, 2011; calls by dose curve; tested in HEK293 cells
Lassa entry inh – qHTS for Inhibitors of binding or entry into cells for Lassa Virus; Lassa virus pseudotype entry inhibition, cell reporter; actives 1.2% (n = 300,000); Potency, µM (highest dose often 37.9 µM), actives largely listed as inhibitors; calls by dose curve; tested in HEK293 cells; further: nearly all actives have a fitted effect of over 50% in size
HCMV antiviral – qHTS Assay for inhibitors of the human cytomegalovirus (HCMV). AID 1259415, 2018. activity change, negative = inhibition, % at 57.5 µM. HFF cells, HCMV-luciferase reporter, 72 h; stronger effect = lower value. actives 4.5% (n = 410,000); in the data active means activity change below about -60%; inconclusive means no clear call, values can overlap the other calls; inactive means above about -39%
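Two-dose cell screen: HFF monolayers treated with compounds and infected with luciferase-expressing HCMV at 1 PFU/cell, 72 h at 37C, then lysed for luciferase measurement.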
FMDV antiviral – High Throughput Screening for Foot and Mouth Disease Virus Antivirals | Potency, µM (series often up to 57.9 µM), actives largely listed as inhibitors | actives 1.2% (n = 410,000) | FMDV antiviral cell-based qHTS; calls by dose curve; tested in HEK293T cells; further: read-out not given here; nearly all actives have a fitted effect of over 45% in size
HCV inh – qHTS Assay for Inhibitors of Hepatitis C Virus (HCV); Huh7.5.1 HCVcc-Cre infection, luciferase reporter, 44 h; Potency, µM (doses to about 41.8 µM), usual class: inhibitors; actives 3.4% (n = 340,000); active means well fitted inhibition curve with a large enough effect; inconclusive means small, poorly fitted or top-dose-only effect, or another doubt; inactive means no such curve, though single readings can be large or run the other way
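Infectious HCV cell culture screen: compound-treated cells (1,000/well, pre-plated 4 h) are infected with HCVcc-Cre at roughly 0.5 moi and grown 44 h. Infection is quantified by luciferase signal after 15 min substrate incubation at room temperature.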
Large screens that a line does not name were inactive; ! = repeats disagree. Rows were chosen to be rich in hits. Some 7.9% of all compounds tested hit in one or more screens of this group.

O=C1c2cccc3cccc(c23)C(=O)N1Cc1cccnc1	MARV entry inh inconclusive
Cc1cc(NC(=O)CSc2nc3c([nH]c4ccccc43)c(=O)n2-c2ccc(Cl)cc2)no1	Lassa entry inh inconclusive (no result: MARV entry inh, HCV inh)
CCN1C[C@@H]2[C@@H]3C(=O)N(C)C(=O)[C@@H]3[C@](Cc3ccccc3)(C1=O)N2C(=O)c1ccccc1	none (no result: MARV entry inh, Lassa entry inh)
O=C(c1ccc(C(F)(F)F)cc1)C1CCCN(C(=O)CCc2ccncc2)C1 (stereo unspecified)	MARV entry inh inconclusive, FMDV antiviral inconclusive, HCV inh 11.2µM
NC(=O)CCC1NC(=S)N(Cc2ccccc2)C1=O (stereo unspecified)	Lassa entry inh inconclusive, HCMV antiviral -67
COC(=O)CC1=COC(O)C2C(CO)=CC[C@@H]12 (stereo partly specified)	none (no result: Lassa entry inh, HCMV antiviral, FMDV antiviral, HCV inh)
CCC1(C2CCN(C(=O)c3ccccc3C)CC2)NC(=O)N(CCc2scnc2C)C1=O (stereo unspecified)	none (no result: MARV entry inh, Lassa entry inh, HCMV antiviral, HCV inh)
COC(=O)c1ccccc1NC(=O)CCCOc1cc(=O)n(C)c2ccccc12	HCMV antiviral -99.4 (no result: MARV entry inh, Lassa entry inh, HCV inh)
CCc1ccc(CNC(=O)c2ccc(NC(=O)N3CCSc4ncccc43)cc2)cc1	HCMV antiviral inconclusive (no result: MARV entry inh, HCV inh)
CC[C@H](C)[C@@H]1NC(=O)[C@H]([C@@H](C)CC)NC(=O)[C@@H](CC(C)C)NC(=O)[C@H](Cc2ccccc2)NC(=O)[C@H](Cc2ccccc2)NC(=O)[C@@H]2CCCN2C(=O)[C@@H]2CCCN2C(=O)[C@H](C(C)C)NC(=O)[C@H](CC(C)C)NC1=O	HCMV antiviral -80 (no result: MARV entry inh, Lassa entry inh)
COc1ccc(C2c3cc4c(cc3OC(N3CCOCC3)C2C)OCO4)c(OC)c1 (stereo unspecified)	MARV entry inh inconclusive, Lassa entry inh 6.3µM, HCMV antiviral inconclusive, HCV inh inconclusive
O=S(=O)(c1ccc(SCCOc2ccccc2)nc1)N1CCCC1	HCV inh inconclusive (no result: MARV entry inh, Lassa entry inh)
CCc1ccc(/C=N/NC(=O)c2ccccn2)cc1	MARV entry inh inconclusive, Lassa entry inh 1.4µM, FMDV antiviral 13µM
CC[C@@]1([C@@H]2O[C@@H]([C@H]3O[C@@](O)(CO)[C@H](C)C[C@@H]3C)C[C@@H]2C)CC[C@H]([C@]2(C)CC[C@]3(C[C@H](O)[C@@H](C)[C@@H]([C@@H](C)[C@@H](OC)[C@H](C)C(=O)O)O3)O2)O1 (stereo in doubt)	none (no result: MARV entry inh, Lassa entry inh, HCMV antiviral, HCV inh)
CCCC(CCC)C(=O)Nc1ccc2c(c1)N(C(=O)CCN1CCN(C)CC1)c1ccccc1CC2	MARV entry inh 11µM, HCV inh inconclusive
Cc1c(C(=O)Nc2ccc(S(=O)(=O)NCC3CCCO3)cc2)cccc1[N+](=O)[O-] (stereo unspecified)	MARV entry inh inconclusive, HCV inh inconclusive
COc1cc(-c2cc(=O)c3c(O)cc(O)cc3o2)ccc1O	HCV inh 13µM (no result: MARV entry inh, Lassa entry inh, HCMV antiviral)
CC(C)Oc1ccc(CNC(=O)C2CCN(C(=O)N3CC(C)Oc4ccccc43)CC2)cc1 (stereo unspecified)	Lassa entry inh inconclusive, FMDV antiviral inconclusive (no result: MARV entry inh, HCV inh)
CCc1cccc(C)c1NC(=O)CSc1nc2ccccc2nc1Cc1ccccc1	HCMV antiviral -68 (no result: MARV entry inh, HCV inh)
COc1cc(OC)cc(-c2nc3ccccc3c(=O)n2OC(=O)c2ccc(C)c(C)c2)c1	MARV entry inh 11µM, Lassa entry inh inconclusive, FMDV antiviral inconclusive
Cc1cccc(N2CCN(C(=O)C3CCN(c4nnc(-n5cccc5)s4)CC3)CC2C)c1 (stereo unspecified)	FMDV antiviral 16µM, HCV inh inconclusive
CSc1ncc(Cl)c(C(=O)N(Cc2ccc(N(C)C)cc2)Cc2ccco2)n1	none (no result: HCV inh)
COc1ccc(NC(=O)C2CCN(c3cc(-c4ccccc4)nc4ncnn34)CC2)cc1OC	Lassa entry inh inconclusive, HCMV antiviral -89.4, FMDV antiviral inconclusive
COc1cc2cc[n+]3cc4c(OC)c(OC)ccc4cc3c2cc1OC	none (no result: MARV entry inh, Lassa entry inh, HCMV antiviral, HCV inh)
O=C(Nc1ccc(Cl)c(S(=O)(=O)N2CCCCC2)c1)c1cccnc1	HCV inh 14µM (no result: MARV entry inh, Lassa entry inh)
COc1ccc(-c2cc3nc(NCC4CCCCC4)n(C)c(=O)c3s2)cc1OC	none (no result: MARV entry inh, Lassa entry inh, HCV inh)
Cc1ccc(Nc2nc(-c3sc(NC(=O)c4ccc([N+](=O)[O-])cc4)nc3C)cs2)cc1	none (no result: Lassa entry inh, HCMV antiviral, FMDV antiviral, HCV inh)
O=C(CSc1nccn1C1CCCC1)Nc1ccc(C(F)(F)F)cc1	Lassa entry inh inconclusive, HCMV antiviral -62.6 (no result: MARV entry inh, HCV inh)
CCN(C(=O)c1nn(-c2ccc(OC)c(Cl)c2)c(=O)c2c1c1ccccc1n2C)c1cccc(C(F)(F)F)c1	Lassa entry inh inconclusive (no result: HCV inh)
CCCCn1c(N)c(N(CC(C)C)C(=O)c2ccc(F)c(S(=O)(=O)N3CCOCC3)c2)c(=O)[nH]c1=O	none
CCCCCc1ccc(OCCC[n+]2ccccc2)c(CCCCC)c1	MARV entry inh 7.1µM, Lassa entry inh inconclusive, HCMV antiviral -99, FMDV antiviral 18µM, HCV inh 10µM
CCC1CN2CCc3cc(OC)c(OC)cc3C2CC1CC1NCCc2cc(OC)c(OC)cc21 (stereo unspecified)	none (no result: MARV entry inh, Lassa entry inh, HCMV antiviral, HCV inh)
COc1ccccc1-n1cnnc1SCC(=O)N1CCOCC1	none
COCc1ccc(CN2CCCC(C(=O)Nc3ccc(-c4cccc(OC)c4)cc3)C2)o1 (stereo unspecified)	HCMV antiviral inconclusive, HCV inh 10µM (no result: MARV entry inh, Lassa entry inh)
Cc1cc2cc(CN(Cc3ccco3)S(=O)(=O)c3c(C)ccc4nsnc34)c(=O)[nH]c2cc1C	MARV entry inh inconclusive, Lassa entry inh 8.2µM, HCV inh inconclusive
Cc1ccc(S(=O)(=O)N(C)c2ccc(OC(C)C(=O)N(C)c3ccccc3)cc2)cc1 (stereo unspecified)	Lassa entry inh inconclusive, HCV inh 11µM
CCCC(=O)N1CCC1(C)C(=O)Nc1cccc(OC(C)C)c1 (stereo unspecified)	none (no result: MARV entry inh, Lassa entry inh, HCV inh)
N#Cc1cccc(NC(=O)c2ccccc2C(=O)O)c1	none
CN(c1ccccc1)S(=O)(=O)c1cc(C(=O)NCCCn2ccnc2)ccc1Cl	HCV inh inconclusive (no result: MARV entry inh, Lassa entry inh)
CCN(CC)CC(=O)Nc1ccc2c(c1)N(C(=O)CN(CC)CC)c1ccccc1CC2	MARV entry inh 8.2µM, Lassa entry inh inconclusive, HCV inh inconclusive (no result: FMDV antiviral)
Cc1ccc2nc(N3CCC(C(=O)N4CCC5(CC4)OCCO5)CC3)sc2c1	MARV entry inh 7.9µM, HCV inh inconclusive
CCS(=O)(=O)c1ccc2oc(SCC(=O)NCCC3=CCCCC3)nc2c1	MARV entry inh inconclusive, HCMV antiviral -103, FMDV antiviral inconclusive
CN(Cc1ccccc1)S(=O)(=O)c1ccc(NC(=O)C2CCCO2)cc1 (stereo unspecified)	none
CCOc1ccc(NC(=O)c2cc3cc4ccc(C)cc4nc3o2)cc1	none (no result: HCV inh)
Clc1ccc2c(SCC3CO3)c3ccccc3nc2c1 (stereo unspecified)	MARV entry inh inconclusive, Lassa entry inh 20µM, FMDV antiviral inconclusive, HCV inh inconclusive
COC(=O)C1=C2C=CCCN2C(=O)NC1c1ccccc1 (stereo unspecified)	none (no result: Lassa entry inh, HCMV antiviral, FMDV antiviral, HCV inh)
CCn1cc(C2=NOC(C(=O)Nc3cccc(C(C)=O)c3)C2)c(C)n1 (stereo unspecified)	HCMV antiviral -64, FMDV antiviral inconclusive, HCV inh 6.3µM
CN(C)CC(CCC(CN(C)C)C(O)(c1ccccc1)c1ccccc1)C(O)(c1ccccc1)c1ccccc1 (stereo unspecified)	MARV entry inh inconclusive, Lassa entry inh inconclusive, HCMV antiviral -98, HCV inh 11µM
CCN(CC)S(=O)(=O)c1cc(C(=O)Nc2cccnc2)ccc1Cl	FMDV antiviral inconclusive, HCV inh inconclusive
COc1ccc(-n2c(C)cc(/C=C3\C(=O)NN(c4ccccc4)C3=O)c2C)cc1	none

From PubChem BioAssay
